Rows were chosen to be rich in hits. Some 5.9% of all compounds tested hit in one or more screens of this group.
S2 tox: viability counter-screen for ATXN expression inhibitors; S2 cells (HEK-293 line with an ATXN2-luciferase reporter) viability, CellTiter-Fluor protease fluorescence, 24 h; Potency, µM (highest dose often 56.7 µM), hits mostly cytotoxic; 400,000 tested, 0.49% active; AID 651635; note: nearly all actives have a fitted effect of over 40% in size
TGFb SMAD3 inh: blocks TGF-b signaling | 410,000 tested, 1.2% active | Potency, µM (series often up to 46.1 µM), most hits filed as inhibitors | HepG2 CAGA-GFP TGF-b/SMAD3 reporter, GFP fluorescence, 18 h; TGF-beta stimulated, 500 pg/mL final; note: nearly all actives have a fitted effect of over 65% in size
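Per well, imaged GFP fluorescence of HEPG2 CAGA-GFP cells gives the signal; cells get compound, then TGF-beta (500 pg/mL final), 18 h at 37 degrees C; %Activity versus -TGF-beta and +DMSO controls.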
KB-3-1 tox: KB-3-1 parental cell cytotoxicity | 400,000 tested, 1.4% active | Potency, µM (top dose mostly 46.1 µM), usual class: cytotoxic | AID 1347075 | KB-3-1 viability, CellTiter-Glo ATP luminescence, 72 h; note: nearly all actives have a fitted effect of over 60% in size
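Screening of KB-3-1 cells (DMEM, 10% FBS, phenol-red free) ran from lowest to highest compound concentration; after 72 h at 37 °C viability was read luminescently and curves fitted.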
HepG2 viability: HepG2 cytotoxicity, counter-screen for TGF-b inhibitors | Potency, µM (titrated, usually from 46.1 µM), actives largely listed as cytotoxic | HepG2 CAGA-GFP viability, ATP luminescence, 18 h | 410,000 tested, 0.76% active
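CellTiter-Glo luminescence gave cytotoxicity after 18 hours at 37 degrees C. The cells were HepG2 CAGA-GFP in 1% FBS DMEM, stimulated with 500 pg/mL TGF-beta after compound addition. %Activity was normalised to no-cell wells (complete cell-killing) and DMSO (no toxicity), and curves were fitted and classified.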
KB-V1 MDR tox: KB-V1 MDR subline cytotoxicity; KB-V1 MDR cells viability, CellTiter-Glo, 72 h; Potency, µM (series often up to 46.1 µM), most hits filed as cytotoxic; 400,000 tested, 3.4% active; note: nearly all actives have a fitted effect of over 60% in size
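qHTS viability screen in drug-selected KB-V1 MDR cells: 72 h compound treatment at 37 degrees C, ATP luminescence end point.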
ATXN2 expr inh: ATXN2 expression inhibition | HEK-293 ATXN2-luciferase reporter, luminescence, 24 h | Potency, µM (series often up to 57 µM), actives largely listed as inhibitors | 360,000 tested, 0.72% active | AID 1745845; note: nearly all actives have a fitted effect of over 55% in size
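qHTS (up to 57 uM final) was run with 24 h compound exposure of reporter cells at 37 °C. Each well was multiplexed: SteadyGlo luminescence measured ATXN2-luciferase expression after a fluorogenic Gly-Phe-AFC viability readout (25 uM final).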
Of the large screens only hits and unclear results are named; the others gave an inactive call; ! = not confirmed by another sample. Calls come from the whole dose curve; as a rule, active = well fitted curve in the direction sought with a large enough effect; inconclusive = small, poorly fitted or top-dose-only effect, or another doubt; inactive = no such curve, though single readings can be large; an effect the other way counts as inactive or inconclusive.

Cc1ccc(C(C)C)c(OCC(O)CN(C)Cc2ccccc2)c1 (stereo not given)	S2 tox inconclusive, TGFb SMAD3 inh 16µM
Cc1cc(C)c2cc(C(=O)N3CCC(N4CCCCC4)CC3)[nH]c2c1	none
CC1CCC(CN2C(Nc3ccccc3)=NC[C@@H]2Cc2ccccc2)CC1 (stereo not given in full)	S2 tox inconclusive, ATXN2 expr inh 16µM
CCN(CC(O)CON=C1c2ccccc2-c2ccccc21)S(=O)(=O)c1ccc(C)cc1 (stereo not given)	KB-V1 MDR tox 18.4µM, ATXN2 expr inh inconclusive
Cc1ccc(S(=O)(=O)N2CCCC(C(=O)NC3CCCC3)C2)cc1Cl (stereo not given)	KB-3-1 tox inconclusive, KB-V1 MDR tox 13µM
O=C(CN1c2cccc3cccc(c23)S1(=O)=O)Nc1cccc(S(=O)(=O)N2CCOCC2)c1	KB-V1 MDR tox 18.4µM
COc1ccccc1NC(=O)Cn1c(=O)n(Cc2nc(C)no2)c(=O)c2cc3c(cc21)OCO3	none
CCc1cc(C(=O)Nc2cc(S(=O)(=O)N(C)C)ccc2C)sc1C	KB-V1 MDR tox 9.2µM (no result: ATXN2 expr inh)
Cc1ccccc1-c1nnc(CN2CCN(c3cccc(C)c3C)CC2)o1	TGFb SMAD3 inh inconclusive
CCC1=NN(C(=O)c2cccc(Br)c2)C(O)(c2ccc(Br)cc2)C1 (stereo not given)	S2 tox inconclusive, TGFb SMAD3 inh 8.9µM, KB-3-1 tox inconclusive, KB-V1 MDR tox inconclusive, ATXN2 expr inh inconclusive
COc1ccc(OC)c(CCNC(=O)c2cc3c(=O)n(C)c4ccccc4c3n2C)c1	TGFb SMAD3 inh inconclusive
Cc1ccc(Cl)cc1N1CCN(C(=O)Cn2cnc3onc(-c4ccc(F)cc4)c3c2=O)CC1	none
CCCCCCCCCCN(CCCCCCCCCC)c1ccc(/C=C/c2ccnc3ccccc23)cc1	none (no result: S2 tox, ATXN2 expr inh)
COc1ccc2c(c1)CCc1c(C(=O)Nc3c(C)nn(Cc4c(Cl)cccc4Cl)c3C)noc1-2	none
Cc1ccc2[nH]c(=O)c(CN(Cc3nnnn3C3CCCC3)C3CCCCC3)cc2c1	none
C[C@@H]1CN([C@H](C)CO)C(=O)c2c(c3ccccc3n2C)-c2ccccc2CO[C@H]1CN(C)Cc1cccc(C(=O)O)c1	none
COc1ccc(C(=O)/C=C/C(=O)N(CC(=O)NC2CCCCC2)Cc2ccc(F)cc2)c(O)c1	KB-3-1 tox inconclusive, KB-V1 MDR tox 16µM, ATXN2 expr inh inconclusive (no result: S2 tox)
CC1CCCC(C)N1CCCNC(=O)c1cc2c(s1)-c1ccccc1OC2 (stereo not given)	TGFb SMAD3 inh inconclusive, HepG2 viability 14µM, ATXN2 expr inh inconclusive
COc1ccc(N2CCN(c3ccc(NC(=O)C4CCCCC4)cc3C#N)CC2)cc1	S2 tox inconclusive
Cc1cc(C)n(CCc2nc(-c3cc4ccccc4o3)cs2)n1	TGFb SMAD3 inh inconclusive, KB-V1 MDR tox 16µM
CC(=O)NC(c1ccc(C)cc1)c1cc([N+](=O)[O-])c2cccnc2c1O (stereo not given)	TGFb SMAD3 inh inconclusive, KB-3-1 tox inconclusive, KB-V1 MDR tox inconclusive, ATXN2 expr inh inconclusive
O=c1[nH]c(=O)n(Cc2ccccc2)c2nc(-c3ccc(Oc4ccc(F)cc4)c([N+](=O)[O-])c3)n(CCO)c12	S2 tox inconclusive, TGFb SMAD3 inh 13µM, KB-3-1 tox inconclusive, KB-V1 MDR tox inconclusive, ATXN2 expr inh inconclusive
Cc1ccc(Nc2cc(C)nn2-c2nc(C)cc(=O)[nH]2)cc1	S2 tox 2µM, TGFb SMAD3 inh 2.2µM, KB-3-1 tox 1.4µM, KB-V1 MDR tox inconclusive, ATXN2 expr inh 1.1µM
C[C@@H]1[C@H](C)CC[C@]2(C(=O)O)CC[C@]3(C)C(=CC[C@@H]4[C@@]5(C)C[C@@H](O)[C@H](O)[C@@](C)(CO)[C@H]5CC[C@]43C)[C@@H]12	none (no result: S2 tox, TGFb SMAD3 inh, KB-3-1 tox, HepG2 viability, KB-V1 MDR tox)
Cc1ccc(C)c(N2CCN(C(c3ccccc3)c3nnc(-c4ccccc4F)o3)CC2)c1 (stereo not given)	none
Cc1ccc(NC(=O)CSc2ncnc3ccccc23)cc1S(=O)(=O)N1CCCCC1	S2 tox inconclusive, TGFb SMAD3 inh inconclusive, ATXN2 expr inh inconclusive
O=C(NCCn1cc(SCc2ccccc2F)c2ccccc21)c1c(F)cccc1F	S2 tox inconclusive, TGFb SMAD3 inh inconclusive
CN1CCN(CCCNC(=O)c2ccc3c(Cl)c4c(nc3c2)CCCC4)CC1	TGFb SMAD3 inh 11.2µM (no result: ATXN2 expr inh)
Cc1ccc(N(CC(=O)NCCc2ccc(F)cc2)S(=O)(=O)c2ccc(Cl)c([N+](=O)[O-])c2)c(C)c1	S2 tox inconclusive, TGFb SMAD3 inh inconclusive, KB-3-1 tox inconclusive, HepG2 viability 11.2µM, ATXN2 expr inh inconclusive
Cc1cc(C)nc(N/N=C/c2cccc3ccccc23)n1	KB-V1 MDR tox 18.4µM
Cc1nc2ccc(CN(C)c3ccc(C(=O)N[C@@H](CCC(=O)O)C(=O)O)s3)cc2c(=O)[nH]1	ATXN2 expr inh 0.1µM (no result: TGFb SMAD3 inh, KB-3-1 tox, HepG2 viability, KB-V1 MDR tox)
Cc1ccc(S(=O)(=O)N2CCCN(S(=O)(=O)c3ccc(C)c(C)c3)CC2)cc1C	S2 tox inconclusive, KB-V1 MDR tox 4.1µM
COC(=O)[C@]12CCCCC=C1N(Cc1ccco1)C(=O)[C@H](CC(=O)NCc1cccs1)C2	none (no result: TGFb SMAD3 inh, HepG2 viability)
COc1ccc(S(=O)(=O)N2CCCCCC2)cc1NC(=O)Cc1cc(OC)c(OC)c(OC)c1	S2 tox inconclusive, KB-V1 MDR tox 2.3µM
Cc1ccc(Nc2nc(N)c([N+](=O)[O-])c(NCc3ccccc3)n2)cc1	TGFb SMAD3 inh inconclusive, KB-V1 MDR tox inconclusive
CCCC(=O)NC(c1ccc(OC)c(OC)c1)c1cc(Cl)c2cccnc2c1O (stereo not given)	TGFb SMAD3 inh inconclusive, KB-3-1 tox inconclusive, KB-V1 MDR tox 23.1µM!, ATXN2 expr inh inconclusive
Cc1nc2nc(SCC(=O)NC3CCC(C)CC3)nn2c(C)c1Cc1ccccc1 (stereo not given)	S2 tox inconclusive
CS(=O)(=O)c1cccc(-c2nnc(NC(=O)c3ccc(S(=O)(=O)N4CCCC4)cc3)o2)c1	none
Cc1cc(C)n(CCc2nc(-c3ccc(C)o3)cs2)n1	none
CCc1ccc(CNc2ccc(O)cc2)cc1	TGFb SMAD3 inh 8.91µM, KB-3-1 tox inconclusive, HepG2 viability 12.6µM
Cc1nn2c(CN(C(=O)COc3ccccc3)c3ccccc3)nnc2c2ccccc12	TGFb SMAD3 inh inconclusive, KB-3-1 tox inconclusive, KB-V1 MDR tox 4.61µM
Cc1ccc(CN2CCC(CNC(=O)Nc3ccccc3F)CC2)cc1	none
COc1cccc(Nc2nc(C(N)Cc3ccc(C(F)(F)F)cc3)cs2)n1 (stereo not given)	TGFb SMAD3 inh inconclusive, HepG2 viability 10µM, ATXN2 expr inh 20µM (no result: S2 tox)
COc1ccc(Cl)cc1NC(=O)Cn1nnc2sc(-c3ccccc3)cc2c1=O	S2 tox inconclusive
COc1ccc(OC)c(-c2nnc3n2N=C(c2ccc(OC)c(OCC4CC4)c2)CS3)c1	S2 tox inconclusive, TGFb SMAD3 inh 7.9µM, KB-3-1 tox 0.92µM, KB-V1 MDR tox 4.6µM, ATXN2 expr inh inconclusive
O=C(Nc1nnc(-c2ccc(Cl)cc2)o1)C1=COCCO1	KB-V1 MDR tox 8.2µM
O=S(=O)(c1ccc(Cl)cc1)N1c2ccccc2Oc2nc3ccccc3nc21	KB-3-1 tox inconclusive, KB-V1 MDR tox inconclusive
CCC(C)Sc1nc2c(c(=O)[nH]c(=O)n2C)n1C (stereo not given)	KB-V1 MDR tox inconclusive
COCCn1c(=N)c(C(=O)NC(C)c2ccccc2)cc2c(=O)n3cc(C)ccc3nc21 (stereo not given)	KB-V1 MDR tox inconclusive (no result: S2 tox)
CCOC(=O)c1ccc(Oc2cc(C)nc(SC)n2)cc1	S2 tox inconclusive, KB-3-1 tox 9.2µM, KB-V1 MDR tox 9.2µM

Screening results deposited in PubChem by National Center for Advancing Translational Sciences (NCATS).
